In PubChem BioAssay (NCI) one finds growth data, which are given here for 23 molecules.

The panel holds about 83,000 compounds, 20% with a hit somewhere; the sample as a whole holds those more often.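 Percent growth is the endpoint: 0 to 100 indicates growth inhibition (40 means 60% inhibition), 0 means no net growth, and negative values indicate cell death.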 Calls of active or inactive are those of the source. The calls were made as follows: active = growth percent below 10; inactive = the rest.

In the assay the test system is HL-60(TB) leukemia. The assay can be described thus: NCI-60 one-dose screen, 48 h (100 = growth as untreated, 0 = no growth, -100 = all killed). As to conditions: 10 µM unless noted.
As to `O=C(/C=C/c1ccccn1)c1ccc(OCc2nnc(-c3ccc(Cl)cc3)o2)cc1`, the growth is 43% (inactive).

Consider `CCN(CC)C(=S)SSC(=S)N(CC)CC`, for which the growth is 73.7% (inactive). Regarding `Nc1ccn(C2CC(N)C(CO)O2)c(=O)n1` (stereo not drawn), the growth is 84.6% (inactive). Turning to `COc1ccccc1NC(=O)COc1ccc(/C=C2/Oc3cc4occc4c(OC)c3C2=O)cc1OC`, the growth is 87.5% (inactive). Consider `C=NNc1ccccc1`, for which the growth is 117% (inactive). Turning to `Cc1cc(Nc2ccc3c(c2)OCO3)c2cc3c(cc2n1)OCO3`, the growth is -11.9% (active). The same measure for `N#Cc1c(-c2ccccc2)cc(-c2ccccc2)n(CCCCCCC(=O)O)c1=O`: 105% (inactive). For `C[C@@H]1CC2C3C[C@H](F)C4=CC(=O)C=C[C@]4(C)[C@@]3(F)[C@@H](O)C[C@]2(C)[C@@]1(O)C(=O)CO` (stereo partly drawn), the growth was 99.1% (inactive). The same measure for `COc1ccc2nc3cc(Cl)ccc3c(NCCNCC(O)CO)c2c1` (stereo not drawn): 15.6% (inactive). With `CCC(O)(C(c1ccccc1)c1ccccn1)C(c1ccccc1)c1ccccn1` (stereo not drawn), the growth was 79% (inactive). As for `COc1ccc(CCN2C(=O)C(C)(C)SC2=S)cc1OC`, the growth was 106% (inactive). As for `OC(COc1ccccc1)CN1CCN(c2ccc(Cl)cc2)CC1` (stereo not drawn), the growth is 83.3% (inactive). With `COc1ccc(N(C)c2ncnc3occ(C)c23)cc1`, the growth is -34.9% (active).

As for `CC(=O)N1N=C(c2ccc(C)cc2)CC1c1ccc(Oc2ccc(Br)cc2)cc1` (stereo not drawn), the growth is 94% (inactive). `c1ccc(Nc2ncc3c(n2)-c2cccn2CC3)cc1`: the growth was 107% (inactive). Regarding `O=C(Nc1ccc(F)cc1)Nc1ccc(Cl)c([N+](=O)[O-])c1`, the growth was -15.6% (active). As for `c1cc(CNC23CC4CC(CC(C4)C2)C3)cc(C[N+](Cc2cccc(CNC34CC5CC(CC(C5)C3)C4)c2)(Cc2cccc(CNC34CC5CC(CC(C5)C3)C4)c2)Cc2cccc(CNC34CC5CC(CC(C5)C3)C4)c2)c1` (stereo not drawn), the growth was -29.5% [42 µM] (active).

Regarding `CC12CCC(O)CC1=CCC1C2CCC2(C)C3=NN=CC3CC12` (stereo not drawn), the growth was 103% (inactive). In the case of `CC[C@H]1OC(=O)[C@H](C)[C@@H](O[C@H]2C[C@@](C)(OC)[C@@H](O)[C@H](C)O2)[C@H](C)[C@@H](O[C@@H]2O[C@H](C)C[C@H](N(C)C)[C@H]2O)[C@](C)(OC)C/C(C)=C2/O[C@@]1(C)C=C2C`, the growth is 41.4% (inactive). `CCOC(=O)/C=C1\S/C(=N\Nc2cc(=O)[nH]c3ccc(OC)cc23)N(c2ccccc2)C1=O`: the growth is 96.1% (inactive). Turning to `COc1cc2c(c(OC)c1OC)C(=O)N[C@@H]1[C@@H](O)[C@@H](O)[C@H](O)C[C@@H]21`, the growth is 99.3% (inactive). As to `CCCCCCCCCCC/C=C\C[C@H](O)C/C=C1/C(=O)C=C[C@@H]1C/C=C\CCCC(=O)OC`, the growth is -20% (active).

With `COc1cc(CNc2ccccc2C(=O)N2CCN(C(=O)c3cc(-c4cc(OC)c(OC)c(OC)c4)n4nc(-c5ccccc5)cc4n3)CC2)cc(OC)c1OC`, the growth was 34.7% (inactive).
